{"source": "PubChem BioAssay AID1159577", "about": "(Broad Institute, 2015)", "note": "About 240 (18%) of roughly 1,300 compounds were called active. About 8% were inconclusive and are not listed. The rule behind the calls is not given here. These entries were drawn from the full list. Entries that show only a call come without a potency. Potency and affinity values are given separately."}
{"test": "HepG2 cell cytotoxicity, dose response, cytotoxicity control, cherry-picked samples (AID 1159577)", "conditions": "HepG2 cytotoxicity counterscreen, plate reader; series mostly up to 19.5 µM"}
{"molecule": "C[C@@H]1CN([C@H](C)CO)C(=O)c2cccc(NS(=O)(=O)c3ccccc3)c2O[C@H]1CN(C)Cc1ccc(Oc2ccccc2)cc1", "outcome": "inactive"}
{"molecule": "COc1cccc(NC(=O)N(C)C[C@H]2Oc3ncc(/C=C/c4ccccc4)cc3C(=O)N([C@@H](C)CO)C[C@@H]2C)c1", "outcome": "inactive"}
{"molecule": "COc1cccc(S(=O)(=O)N2CCC3(CC2)CN[C@@H](CO)c2[nH]c4cc(OC)ccc4c23)c1", "outcome": "inactive"}
{"molecule": "COc1ccc(CN2C[C@H](C)[C@H](OC)CN(C)C(=O)c3cc(NC(=O)c4nc5ccccc5s4)ccc3OC[C@@H]2C)cc1", "outcome": "inactive"}
{"molecule": "C[C@@H]1CN([C@H](C)CO)C(=O)c2cccc(NC(=O)c3nc4ccccc4s3)c2O[C@H]1CN(C)C(=O)NC1CCCCC1", "outcome": "inactive"}
{"molecule": "C[C@@H]1CN([C@H](C)CO)C(=O)c2c(c3ccccc3n2C)-c2ccccc2CO[C@H]1CN(C)S(=O)(=O)c1ccsc1", "outcome": "inactive"}
{"molecule": "CCC(=O)N1CC2(CCN(Cc3ccc(Cl)cc3)CC2)c2c(n(C)c3cc(OC)ccc23)[C@@H]1CO", "outcome": "inactive"}
{"molecule": "CCCNC(=O)N1CC2(CCN(C(=O)CN(C)C)CC2)c2c(n(C)c3cc(OC)ccc23)[C@H]1CO", "outcome": "inactive"}
{"molecule": "CC(C)(C)S(=O)N1Cc2cc(C(=O)N[C@@H]3CCN(Cc4ccccc4)C3)nc(-c3cccc(C#CCC4CCCC4)c3)c2[C@H]1CCO", "note": "(some centres undefined)", "outcome": "inactive"}
{"molecule": "COc1ccc(C#Cc2ccc3c(c2)O[C@@H](CN(C)C(=O)Nc2cccc(OC)c2)[C@H](C)CN([C@@H](C)CO)S3(=O)=O)cc1", "outcome": "inactive"}
{"molecule": "CO[C@@H]1CN(C)C(=O)c2cc(NC(=O)NC3CCCCC3)ccc2OC[C@@H](C)N(CCc2ccccc2)C[C@H]1C", "outcome": "inactive"}
{"molecule": "COc1ccc2c3c([nH]c2c1)[C@@H](CO)N(Cc1cccc(F)c1)CC31CCN(Cc2ccccn2)CC1", "outcome": "inactive"}
{"molecule": "COc1ccc(C#Cc2ccc([C@@H]3[C@@H](CO)N4CCCCN(C(=O)Nc5ccccc5F)C[C@@H]34)cc2)cc1", "outcome": "inactive"}
{"molecule": "COc1ccc(C#Cc2ccc([C@H]3[C@@H](CO)N4CCCCN(C(=O)Nc5ccccc5F)C[C@@H]34)cc2)cc1", "outcome": "inactive"}
{"molecule": "N#C[C@@H]1[C@@H](c2ccccc2-c2ccccc2F)[C@H](CO)N1C(=O)C1CC1", "outcome": "inactive"}
{"molecule": "COCc1cn([C@@H]2C[C@@H]3O[C@@H](CO)CC[C@@H]3O[C@@H]2CCc2ccc(-c3ccc(OC)cc3)cc2)nn1", "outcome": "inactive"}
{"molecule": "O=C(Nc1cccc(F)c1)N[C@@H]1CC[C@@H](CCNS(=O)(=O)c2cccc(Cl)c2)O[C@@H]1CO", "outcome": "inactive"}
{"molecule": "CCCNC(=O)N1[C@H](C#N)[C@H](c2ccc(-c3cccc(OC)c3)cc2)[C@@H]1CO", "outcome": "inactive"}
{"molecule": "CC(C)NC(=O)N1[C@H](C#N)[C@H](c2ccc(-c3ccc(F)cc3)cc2)[C@@H]1CO", "outcome": "inactive"}
{"molecule": "COc1ccc(-c2ccc([C@H]3[C@H](C#N)N(C(=O)c4cccc(F)c4)[C@H]3CO)cc2)cc1", "outcome": "inactive"}
{"molecule": "CC(C)NC(=O)N1[C@H](C#N)[C@H](c2ccc(C#CC3CCCC3)cc2)[C@@H]1CO", "outcome": "inactive"}
{"molecule": "COc1ccc(-c2ccccc2[C@H]2[C@@H](C#N)N(C(=O)NC(C)C)[C@H]2CO)cc1", "outcome": "inactive"}
{"molecule": "CC(C)NC(=O)N1[C@H](C#N)[C@H](c2ccccc2-c2ccc(F)cc2)[C@@H]1CO", "outcome": "inactive"}
{"molecule": "C[C@H]1CN([C@@H](C)CO)C(=O)c2c(c3ccccc3n2C)-c2ccccc2CO[C@@H]1CN(C)S(=O)(=O)c1ccc(C(F)(F)F)cc1", "outcome": "inactive"}
{"molecule": "C[C@H]1CN([C@@H](C)CO)C(=O)c2cc(NC(=O)Cc3cn(C)c4ccccc34)ccc2O[C@H]1CN(C)S(=O)(=O)c1ccccc1", "outcome": "inactive"}
{"molecule": "CO[C@H]1CN(C)C(=O)c2cc(NC(=O)c3ccc(F)cc3)ccc2OC[C@H](C)N(C(=O)c2ccc(F)cc2)C[C@H]1C", "outcome": "inactive"}
{"molecule": "O=C(c1ccccn1)N1CC(=O)N2[C@H](CO)[C@@H](c3ccc(C#CCc4ccccc4)cc3)[C@@H]2C1", "outcome": "inactive"}
{"molecule": "CCCNC(=O)c1cc2c(c(-c3cccc(-c4cc5ccccc5o4)c3)n1)[C@@H](CCO)N(C(=O)NC(C)C)C2", "outcome": "inactive"}
{"molecule": "O=C(C1CCC1)N1C[C@@H]2N[C@H](C1)C2c1ccc(-c2ccccc2F)cc1", "note": "(some centres undefined)", "outcome": "inactive"}
{"molecule": "N#Cc1ccc(-c2ccc(C3[C@@H]4CN(C(=O)C5CCC5)C[C@H]3N4)cc2)cc1", "note": "(some centres undefined)", "outcome": "inactive"}
{"molecule": "C/C=C/c1ccc([C@H]2[C@H](CO)N(S(=O)(=O)Cc3ccccc3)C23CN(C(=O)C2CCCC2)C3)cc1", "outcome": "inactive"}
{"molecule": "CCCNC(=O)N1CCC2(CC1)CN(Cc1cccc(F)c1)[C@@H](CO)c1[nH]c3cc(OC)ccc3c12", "outcome": "inactive"}
{"molecule": "C[C@@H]1CN([C@@H](C)CO)C(=O)c2cccc(NC(=O)C3CC3)c2O[C@H]1CN(C)Cc1ccc(-c2ccccc2)cc1", "outcome": "inactive"}
{"molecule": "C[C@H](CO)N1C[C@H](C)[C@H](CN(C)S(=O)(=O)c2ccccc2)Oc2ccc(NC(=O)Cc3cn(C)c4ccccc34)cc2C1=O", "outcome": "inactive"}
{"molecule": "C[C@H]1CN([C@@H](C)CO)S(=O)(=O)c2ccc(C#Cc3ccccc3F)cc2O[C@@H]1CN(C)C(=O)c1ccc2c(c1)OCO2", "outcome": "inactive"}
{"molecule": "CO[C@H]1CN(C)C(=O)c2cc(NC(C)=O)ccc2OC[C@H](C)N(Cc2ccncc2)C[C@H]1C", "outcome": "inactive"}
{"molecule": "C[C@@H]1CN([C@@H](C)CO)C(=O)Cc2cc(NC(=O)NC3CCCCC3)ccc2O[C@H]1CN(C)C(=O)Nc1cccc2ccccc12", "outcome": "inactive"}
{"molecule": "COc1ccc(C#Cc2ccc3c(c2)[C@H]2[C@H](CCN2Cc2ccncc2)[C@@H](CO)N3)cc1", "outcome": "inactive"}
{"molecule": "CCCC#Cc1ccc2c(c1)[C@H]1[C@H](CCN1Cc1ccccc1F)[C@@H](CO)N2", "outcome": "inactive"}
{"molecule": "COc1ccc(C#Cc2ccc3c(c2)[C@H]2[C@H](CCN2Cc2ccncc2)[C@H](CO)N3)cc1", "outcome": "inactive"}
{"molecule": "COc1ccc(C#Cc2ccc3c(c2)[C@H]2[C@H](CCN2Cc2nccs2)[C@H](CO)N3)cc1", "outcome": "inactive"}
{"molecule": "COc1ccccc1-c1ccc2c(c1)[C@H]1[C@H](CCN1C(=O)C1CCCC1)[C@@H](CO)N2", "outcome": "inactive"}
{"molecule": "COc1ccccc1-c1ccc2c(c1)[C@@H]1[C@@H](CCN1C(=O)C1CCCCC1)[C@@H](CO)N2", "outcome": "inactive"}
{"molecule": "OC[C@H]1CC[C@@H]2O[C@H](CCc3ccc(C#CCc4ccccc4)cc3)[C@H](n3cc(-c4ccccc4)nn3)C[C@@H]2O1", "outcome": "inactive"}
